Records with an inconclusive call do not appear. Calls of active or inactive are those of the source. Calls come from the whole dose curve; as a rule, active = well fitted inhibition curve with a large enough effect in the repeat runs; inconclusive = weak or mixed curves; inactive = no such curve, though single readings can be large or run the other way.
target: Cytochrome P450 2C19 (Homo sapiens) (UniProt P33261); assay: Cytochrome P450 Family 2 Subfamily C Member 19 (CYP2C19) small molecule antagonists: luciferase reporter qHTS assay (AID 1671197); conditions: P450-Glo CYP2C19 enzyme, luciferin luminescence, 1 h; series mostly up to 115 µM; activity change, negative = inhibition: at the top concentration; note: nearly all actives have a fitted effect of over 65% in size
Sequence (P33261 whole entry, looked up): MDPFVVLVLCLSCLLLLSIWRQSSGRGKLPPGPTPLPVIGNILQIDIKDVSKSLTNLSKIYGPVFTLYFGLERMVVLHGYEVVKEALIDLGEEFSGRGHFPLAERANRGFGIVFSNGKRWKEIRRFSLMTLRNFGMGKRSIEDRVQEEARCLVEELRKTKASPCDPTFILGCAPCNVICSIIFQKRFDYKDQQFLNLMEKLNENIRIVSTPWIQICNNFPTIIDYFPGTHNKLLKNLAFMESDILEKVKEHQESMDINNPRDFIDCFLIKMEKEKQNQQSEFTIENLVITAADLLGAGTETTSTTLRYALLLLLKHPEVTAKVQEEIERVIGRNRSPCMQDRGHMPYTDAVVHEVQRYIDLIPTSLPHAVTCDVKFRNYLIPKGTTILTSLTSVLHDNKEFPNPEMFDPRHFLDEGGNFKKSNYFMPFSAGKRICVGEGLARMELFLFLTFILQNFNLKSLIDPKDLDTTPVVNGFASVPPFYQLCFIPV
Procedure, shortened: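 Inhibition of CYP2C19 was scored from loss of luminescence in a P450-Glo proluciferin substrate assay, NADPH-started and run 1 h at 37C, with ketoconazole as positive control.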
% is set by controls: 0 for no effect and ±100 for the full control effect; potency is the fitted concentration of half-maximal effect.

SMILES	activity change, negative = inhibition	Potency
CC1(C)CC(O)CC(C)(C)N1	-0.723% (inactive)	–
CNc1ccc([N+](=O)[O-])cc1	–	35.7 µM (active)
CCCCCCCCCCCC(=O)OCC(C)OC(=O)CCCCC(=O)O (stereo not given)	-28.7% [at 52.9 µM] (inactive)	–
O=C(Oc1ccccc1)Oc1ccccc1	–	79.3 µM (active)
CCCCCc1ccc(Cl)cc1	14.2% (inactive)	–
Cc1cc(C(C)(C)C)c(O)c(C)c1Cn1c(=O)n(Cc2c(C)cc(C(C)(C)C)c(O)c2C)c(=O)n(Cc2c(C)cc(C(C)(C)C)c(O)c2C)c1=O	–	6.33 µM (active)
CCO[Si](OCC)(OCC)OCC	-28.3% (inactive)	–
CCC(=O)C(=O)CC	–	41.6 µM (active)
O=C1OC2(c3ccc(O)cc3Oc3cc(O)ccc32)c2ccc(N=C=S)cc21	–	72.3 µM (active)
CN1CCN2c3ccccc3Cc3ccccc3C2C1 (stereo not given)	-11.3% [at 52.9 µM] (inactive)	–
CCC(C)(CCC(C)C)C(=O)[O][Sn]([CH3])([CH3])[O]C(=O)C(C)(CC)CCC(C)C (stereo not given)	–	56.4 µM (active)
C=C(C)C(=O)OCCCCCCCCCC	–	56.8 µM (active)
COC(C)=O	-27% (inactive)	–
CCCCCCCCCCOC(=O)c1ccccc1C(=O)OCCCCCCCC	-8.05% (inactive)	–
CCCCCCCCCCCCCCCC[N+](C)(C)CC	7.56% [at 52.9 µM] (inactive)	–
CCCCOC(=O)CO	22.3% (inactive)	–
CC(C(=O)O)c1ccc2c(c1)[nH]c1ccc(Cl)cc12 (stereo not given)	-8.46% [at 52.9 µM] (inactive)	–
Cc1ccc(N/N=c2\c(=O)cc/c(=N\Nc3ccc(S(=O)(=O)O)cc3)c2=O)c(C)c1	–	79.6 µM (active)
C=CC(=O)Nc1cc2c(Nc3ccc(F)c(Cl)c3)ncnc2cc1OCCCN1CCOCC1	-5.02% [at 52.9 µM] (inactive)	–
O=S(=O)(O)c1ccccc1/C=C/c1ccc(-c2ccc(/C=C/c3ccccc3S(=O)(=O)O)cc2)cc1	-23.1% (inactive)	–

Reference: PubChem BioAssay (Tox21)
